PubChem BioAssay
A number with no mark means an inactive call. For some assays here: Entries with a potency or affinity are not part of this list. Activity calls are given as the source filed them. Unless noted, no rule for the calls is given here.

Columns and labels:
[1] = antimalarial activity against Dd2 strain (AID 2302;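 active = growth inhibition above 50% at the single 2 µM test dose, taken to imply half-maximal potency below 2 µM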;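 also: 0% = DMSO untreated growth and 100% = chloroquine plus artemisinin killed control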); details: P. falciparum Dd2 in RBCs, LDH growth readout, 72 h; at 2 µM; active compounds read high
[2] = human hepatoma cell viability loss – ATP luminescence, cytotoxicity control for P. falciparum antimalarial project, primary screen (AID 2303;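 active = inhibition above 50%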;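 also: 0% = DMSO wells and 100% = digitonin-killed cells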); details: HepG2 viability, 24-48 h, at 10 µM, active compounds read high
[3] = biological target: L-lactate dehydrogenase (Plasmodium falciparum (isolate CDC / Honduras)) (UniProt Q27743); assay: PfLDH activity inhibition – cell lysate, 3D7 strain, counter-screen for P. falciparum growth inhibition project (AID 2304);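 also: 0% = vehicle and 100% = reference inhibitor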; details: P. falciparum 3D7 crude extract, LDH APAD/NBT absorbance; at 2 µM; active compounds read high
Sequence of L-lactate dehydrogenase (Plasmodium falciparum (isolate CDC / Honduras)) (Q27743 whole entry, looked up): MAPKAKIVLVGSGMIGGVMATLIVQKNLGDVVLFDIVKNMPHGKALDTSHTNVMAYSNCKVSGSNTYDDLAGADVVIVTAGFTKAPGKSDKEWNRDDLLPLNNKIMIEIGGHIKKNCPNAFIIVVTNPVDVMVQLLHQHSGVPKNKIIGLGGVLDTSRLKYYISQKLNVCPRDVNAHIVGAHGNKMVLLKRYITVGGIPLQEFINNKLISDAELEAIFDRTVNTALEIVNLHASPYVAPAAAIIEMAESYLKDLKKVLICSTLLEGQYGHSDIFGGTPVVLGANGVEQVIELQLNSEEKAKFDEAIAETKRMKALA

[4] = inhibition of 3D7 malaria parasite growth – strain 3D7 (AID 2306);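 also: 0% = DMSO wells and 100% = chloroquine plus artemisinin control wells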; details: P. falciparum 3D7 erythrocytic growth, LDH absorbance, 72 h; at 2 µM; active compounds read high
[5] = biological target: Calcium-dependent protein kinase 1 (Plasmodium falciparum (isolate 3D7)) (UniProt P62344); assay: PfCDPK1 kinase inhibitors, biochemical, TCAMS library (AID 1159585; cut-off not given, nearly all actives have IC50 up to about 0.98 µM;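 also: inhibitors leave more ATP so luminescence rises with inhibition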); details: recombinant PfCDPK1, Kinase-Glo ATP depletion luminescence
Sequence of Calcium-dependent protein kinase 1 (Plasmodium falciparum (isolate 3D7)) (P62344 whole entry, looked up): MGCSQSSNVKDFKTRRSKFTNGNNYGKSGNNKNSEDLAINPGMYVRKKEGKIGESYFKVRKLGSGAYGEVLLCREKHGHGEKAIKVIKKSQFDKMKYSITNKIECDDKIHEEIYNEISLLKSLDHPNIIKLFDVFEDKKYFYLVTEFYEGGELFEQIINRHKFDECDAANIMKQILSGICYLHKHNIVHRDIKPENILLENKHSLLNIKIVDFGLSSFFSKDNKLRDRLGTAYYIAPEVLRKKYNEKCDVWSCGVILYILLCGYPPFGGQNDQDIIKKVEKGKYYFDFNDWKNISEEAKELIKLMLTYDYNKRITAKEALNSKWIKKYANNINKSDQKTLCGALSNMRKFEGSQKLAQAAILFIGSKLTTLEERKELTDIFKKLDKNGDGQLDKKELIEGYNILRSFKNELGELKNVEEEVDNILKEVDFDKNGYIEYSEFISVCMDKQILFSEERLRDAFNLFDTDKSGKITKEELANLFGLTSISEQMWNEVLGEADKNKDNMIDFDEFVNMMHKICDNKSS

[6] = biological target: Plasmodium falciparum protein kinase 6 (PK6, PF3D7_1337100) (UniProt Q8IDW1); assay: PfPK6 kinase inhibitors, biochemical, TCAMS library (AID 1159586); details: recombinant PfPK6, Kinase-Glo ATP depletion luminescence
Sequence of Plasmodium falciparum protein kinase 6 (PK6, PF3D7_1337100) (Q8IDW1 1-305): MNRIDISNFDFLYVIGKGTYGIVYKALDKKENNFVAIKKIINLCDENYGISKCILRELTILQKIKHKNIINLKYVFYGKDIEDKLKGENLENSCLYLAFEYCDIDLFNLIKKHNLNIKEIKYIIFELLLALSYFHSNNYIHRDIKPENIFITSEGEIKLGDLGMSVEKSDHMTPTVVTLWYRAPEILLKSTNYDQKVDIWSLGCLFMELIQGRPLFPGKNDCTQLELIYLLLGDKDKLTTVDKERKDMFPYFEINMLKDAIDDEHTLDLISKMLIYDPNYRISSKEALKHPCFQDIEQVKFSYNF

[7] = biological target: Protein kinase 7 (PK7), Plasmodium falciparum 3D7 (PF3D7_0213400) (UniProt Q7YTF7); assay: inhibition of Plasmodium PK7 catalytic activity – biochemical, TCAMS antimalarial set, Kinase-Glo luminescence (AID 1159587); details: recombinant PfPK7, Kinase-Glo ATP depletion luminescence
Sequence of Protein kinase 7 (PK7), Plasmodium falciparum 3D7 (PF3D7_0213400) (Q7YTF7 1-343): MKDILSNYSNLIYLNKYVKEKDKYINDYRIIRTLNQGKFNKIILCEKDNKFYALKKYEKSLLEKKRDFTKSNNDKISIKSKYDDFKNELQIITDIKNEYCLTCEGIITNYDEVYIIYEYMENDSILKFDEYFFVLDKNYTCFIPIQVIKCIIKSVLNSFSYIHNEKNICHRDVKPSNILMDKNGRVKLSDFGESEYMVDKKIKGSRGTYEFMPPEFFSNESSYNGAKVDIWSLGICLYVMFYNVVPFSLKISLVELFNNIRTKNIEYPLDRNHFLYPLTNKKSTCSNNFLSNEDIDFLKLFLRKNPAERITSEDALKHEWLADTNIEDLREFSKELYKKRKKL

[8] = biological target: Calcium-dependent protein kinase 4 (Plasmodium falciparum (isolate 3D7)) (UniProt Q8IBS5); assay: PfCDPK4 kinase inhibitors, biochemical, TCAMS library (AID 1159588; cut-off not given, nearly all actives have IC50 up to about 0.91 µM); details: recombinant PfCDPK4, Kinase-Glo ATP depletion luminescence
Sequence of Calcium-dependent protein kinase 4 (Plasmodium falciparum (isolate 3D7)) (Q8IBS5 whole entry, looked up): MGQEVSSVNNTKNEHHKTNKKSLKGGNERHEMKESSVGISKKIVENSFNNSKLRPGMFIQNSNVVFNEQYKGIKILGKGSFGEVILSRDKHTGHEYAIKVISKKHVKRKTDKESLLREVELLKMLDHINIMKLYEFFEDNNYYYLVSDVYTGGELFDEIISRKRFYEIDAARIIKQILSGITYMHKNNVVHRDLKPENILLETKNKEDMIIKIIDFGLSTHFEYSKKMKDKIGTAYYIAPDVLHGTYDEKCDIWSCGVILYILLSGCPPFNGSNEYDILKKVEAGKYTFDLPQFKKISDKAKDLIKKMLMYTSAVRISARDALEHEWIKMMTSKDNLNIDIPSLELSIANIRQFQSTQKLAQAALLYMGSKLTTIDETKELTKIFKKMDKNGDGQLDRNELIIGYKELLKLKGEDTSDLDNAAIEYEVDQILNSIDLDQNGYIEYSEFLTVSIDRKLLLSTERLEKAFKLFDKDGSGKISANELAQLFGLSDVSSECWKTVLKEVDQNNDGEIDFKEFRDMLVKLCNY

SMILES | growth inhibition [1] | inhibition [2] | inhibition [3] | growth inhibition [4] | outcome [5] | outcome [6] | outcome [7] | outcome [8]
COc1cc(Cc2cnc(N)nc2N)cc(OC)c1OCCCCC(=O)O | -1% | -4% | -4% | 88% (active) | inactive | inactive | inactive | inactive
CC(C)C1C(O)=C(c2ccc3ccccc3c2)C(=O)N1Cc1cccc(F)c1 (stereo not given) | 82% (active) | 3% | 3% | 97% (active) | inactive | inactive | inactive | inactive
Cc1cc(N2CCCC2)nc(Nc2ccc(NC(=O)CC(C)C)cc2)n1 | 53% (active) | 37% | -1% | 95% (active) | inactive | inactive | inactive | inactive
Cc1nc(-c2nc(NCCc3c(C)noc3C)ncc2-c2ccsc2)sc1C | 85% (active) | 12% | -2% | 87% (active) | inactive | inactive | inactive | inactive
c1cncc(Oc2ccc(Nc3ccnc4cc(-c5cccc(CN6CCOCC6)c5)ccc34)cc2)c1 | 100% (active) | 14% | 5% | 101% (active) | inactive | inactive | inactive | inactive
CC(C)c1ncc(-c2ccncc2)c(C2CCC(CNC(=O)c3cccnc3)CC2)n1 (stereo not given) | 88% (active) | -14% | 1% | 89% (active) | inactive | inactive | inactive | inactive
CC(=O)Nc1ccc(CN(C)C2CCN(c3cc(NC(=O)c4cccc(C)c4)ccn3)CC2)cc1 | 13% | -2% | -1% | 94% (active) | inactive | inactive | inactive | inactive
COc1ccc(NC(=O)c2ccc(Br)c(C)c2)cc1N1CCN(Cc2ccccc2)CC1 | 3% | -2% | 0% | 95% (active) | inactive | inactive | inactive | inactive
Cc1cccc2[nH]c(-c3ccc(-c4cccc(NC(=O)Cc5cnc[nH]5)c4)cc3)nc12 | 21% | 13% | -4% | 98% (active) | inactive | inactive | inactive | inactive
c1ccc2[nH]c(-c3ccc(-c4ccc(CN5CCN(CCN6CCOCC6)CC5)cc4)cc3)nc2c1 | 99% (active) | 43% | -1% | 98% (active) | inactive | inactive | inactive | inactive
O=C(NC1CCCCN(Cc2ccccc2O)C1)c1ccc(-c2ccccc2)cc1 (stereo not given) | 61% (active) | 21% | -3% | 97% (active) | inactive | inactive | inactive | inactive
CN1CCN(c2ccc(-c3nc4c(C(N)=O)c(OCc5cc(Cl)cc(Cl)c5)ccc4[nH]3)cc2)CC1 | 85% (active) | 45% | -2% | 100% (active) | inactive | inactive | inactive | inactive
O=C(/C=C/c1ccc(Cl)c(Cl)c1)NCCCCCN1CCC(NC(=O)Nc2cc(F)cc(F)c2)CC1 | 6% | 80% (active) | -3% | 101% (active) | inactive | inactive | inactive | inactive
CCCCCCn1c(Sc2ccc(C#N)c([N+](=O)[O-])c2)nnc1-c1cccc(Cl)c1 | 90% (active) | 17% | 1% | 96% (active) | inactive | inactive | inactive | inactive
Cc1ccc(O)c(-c2cc(C(=O)Nc3ccc(S(=O)(=O)N4CCCCCC4)cc3)[nH]n2)c1 | 80% (active) | 25% | 4% | 100% (active) | inactive | inactive | inactive | inactive
Cc1cc(OCC2CCN(c3ccc(C(=O)NC4CC4)cn3)CC2)ccc1F | 95% (active) | 6% | 3% | 94% (active) | inactive | inactive | inactive | inactive
CC(=O)c1ccc(NC(=O)CSc2nc(-c3ccccc3Cl)ns2)cc1 | 72% (active) | -13% | -1% | 89% (active) | inactive | inactive | inactive | inactive
COc1cc(Nc2ccnc3cc(-c4nccs4)ccc23)ccc1OCCCc1nc2ccccc2[nH]1 | 68% (active) | 100% (active) | 5% | 100% (active) | inactive | inactive | inactive | inactive
CCOc1ccc(-c2nonc2NC(=O)c2ccccc2F)cc1OCC | 100% (active) | -8% | 0% | 90% (active) | inactive | inactive | inactive | inactive
CCCc1ccc(NC(=O)c2ccc(CN3CCCN(CC4CCCCC4)CC3)cc2)cc1 | 41% | 49% | -7% | 95% (active) | inactive | inactive | inactive | inactive

SMILES | growth inhibition [1] | inhibition [2] | inhibition [3] | growth inhibition [4] | outcome [5] | outcome [6] | outcome [7] | outcome [8]
CCOCc1cnc(C)nc1CNC(=O)c1c(C)[nH]c2ccc(C)cc12 | 65% (active) | 8% | 3% | 84% (active) | inactive | inactive | inactive | inactive
CC1(C)C(N(O)C(=O)Nc2ccc(Cl)c(Cl)c2)N(c2ccc(Cl)c(Cl)c2)C(=O)N1CCc1ccccc1 (stereo not given) | 93% (active) | 10% | -1% | 91% (active) | inactive | inactive | inactive | inactive
Cc1sc(CNCCCNc2cc(=O)c3ccccc3[nH]2)c(I)c1C | 48% | -10% | -4% | 94% (active) | inactive | inactive | inactive | inactive
O=C(Nc1ccc(C(F)(F)F)cc1)c1cccc(S(=O)(=O)NC2CCN(CC3CCCCC3)CC2)c1 | 12% | 18% | -3% | 99% (active) | inactive | inactive | inactive | inactive
Cc1ccc(-c2nnc(-c3ccc(C(=O)NC4CCN(Cc5ccc(C#N)cc5)CC4)cc3)o2)cc1Br | 7% | 41% | -5% | 91% (active) | inactive | inactive | inactive | inactive
COc1cccc(C(=O)NCCc2cccc(Cl)c2)c1Oc1ccccc1 | 90% (active) | 28% | -1% | 97% (active) | inactive | inactive | inactive | inactive
N#Cc1ccc(Sc2nnc(-c3ccccc3Cl)n2CC2CCCCC2)cc1[N+](=O)[O-] | 34% | 30% | 1% | 85% (active) | inactive | inactive | inactive | inactive
CCC(C)NS(=O)(=O)c1ccc2nc(Nc3ccc(C)cc3)n(C3CCCCC3)c2c1 (stereo not given) | 97% (active) | -9% | -4% | 97% (active) | inactive | inactive | inactive | inactive
CC(C)(C)C(C)(C)Cc1ccc(O)c(CN2CCN(c3ccccc3)CC2)c1 | 98% (active) | 6% | 0% | 99% (active) | inactive | inactive | inactive | inactive
O=C(Nc1cccc(-c2ccc(-c3nc4ccc(C(F)(F)F)cc4[nH]3)s2)c1)c1cccnc1 | 99% (active) | 74% (active) | -3% | 101% (active) | inactive | inactive | inactive | inactive
COc1ccc(C(=O)N2CCC(C(=O)NC(C)c3ccc(-n4ccnc4)cc3)CC2)c2ccccc12 (stereo not given) | 79% (active) | 12% | -4% | 83% (active) | inactive | inactive | inactive | inactive
O=C(NCCCc1ccccc1)c1csc(C2CCCN(C(=O)c3ccc(O)c(-c4cccc5ccccc45)c3)C2)n1 (stereo not given) | 98% (active) | 3% | -1% | 97% (active) | inactive | inactive | inactive | inactive
Cc1cc(N(C)C)nc(Nc2ccc(NC(=O)c3c(F)cccc3F)cc2)n1 | 45% | 50% (active) | -1% | 94% (active) | inactive | inactive | inactive | inactive
NC(=O)c1cnc2cc(-c3ccncc3)cc(Nc3ccc(NC(=O)C4CCCCC4)cc3)c2c1 | 99% (active) | 58% (active) | 0% | 98% (active) | inactive | inactive | inactive | inactive
COc1cc(OC)c(NC(=O)C2c3ccccc3C(=O)N(C)C2c2cccs2)cc1Cl (stereo not given) | 52% (active) | 4% | -5% | 99% (active) | inactive | inactive | inactive | inactive
Oc1ccc(CCNc2nc(N/N=C/c3ccc(Cl)cc3)nc(N3CCNCC3)n2)cc1 | 68% (active) | 14% | 5% | 100% (active) | inactive | inactive | inactive | inactive
COc1cc(-c2nc(-c3ccccc3)c(-c3ccc([N+](=O)[O-])cc3)[nH]2)cc(OC)c1O | 56% (active) | 7% | -3% | 98% (active) | inactive | inactive | inactive | inactive
CN(C)CCN(C)Cc1cccc(-c2ccc3c(Nc4cc(O)c(Cl)cc4F)ccnc3c2)c1 | 70% (active) | 14% | -5% | 101% (active) | inactive | inactive | inactive | inactive
O=C(Nc1ccc2nccc(N3CCN4CCC[C@H]4C3)c2c1)c1ccc(Cl)c(Cl)c1 | 98% (active) | 18% | -8% | 101% (active) | inactive | inactive | inactive | inactive
CCOc1ccc(N2C(N)=NC(N)=NC2(C)C)cc1 | -2% | 10% | 0% | 95% (active) | inactive | inactive | inactive | inactive
